Compounds with a hit are over-represented: about 19% of the library has one in this group of screens.
RORgamma inh: inhibitors of mouse ROR gamma transcriptional activity | P51450 | Drosophila S2 Gal4-RORgamma UAS-luciferase reporter, 20 h | Potency, µM (series often up to 53.6 µM), without a hit: at the top dose activity change, negative = inhibition, actives largely listed as inhibitors | 5.4% of 310,000 active; note: nearly all actives have a fitted effect of over 60% in size
Target sequence (P51450 whole entry, looked up, the tested form may be a part): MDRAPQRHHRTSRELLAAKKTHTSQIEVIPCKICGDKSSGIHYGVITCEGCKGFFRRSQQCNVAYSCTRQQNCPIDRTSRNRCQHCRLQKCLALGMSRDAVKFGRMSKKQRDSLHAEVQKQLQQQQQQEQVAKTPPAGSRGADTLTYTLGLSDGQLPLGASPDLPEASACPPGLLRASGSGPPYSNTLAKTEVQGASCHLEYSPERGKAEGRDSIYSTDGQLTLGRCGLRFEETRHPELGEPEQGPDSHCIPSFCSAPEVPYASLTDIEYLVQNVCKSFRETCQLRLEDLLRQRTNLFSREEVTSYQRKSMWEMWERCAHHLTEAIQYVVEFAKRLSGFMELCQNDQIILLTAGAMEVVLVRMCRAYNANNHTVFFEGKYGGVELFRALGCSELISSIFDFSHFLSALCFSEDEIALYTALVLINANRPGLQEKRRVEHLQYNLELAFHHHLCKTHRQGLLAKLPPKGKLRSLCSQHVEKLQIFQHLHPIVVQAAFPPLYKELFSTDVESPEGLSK
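Luminescence from a UAS-regulated Photinus luciferase reporter in stably transfected Drosophila Schneider cells is measured; decreased signal marks ROR gamma inhibition. Fusion expression is induced by 700 uM copper sulfate for 20 hr.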
Gal4-VP16 FLuc: counter-screen for ROR gamma inhibitors: Gal4-VP16 reporter; Potency, µM (top dose mostly 53.6 µM), inactives show at the top dose activity, negative = inhibition, actives largely listed as inhibitors; Drosophila S2 Gal4-VP16 UAS-luciferase, luminescence, 20 h; 3.5% of 310,000 active; AID 2546;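 note: Gal4-VP16 expression switched on by copper sulfate through the metallothionein promoter; nearly all actives have a fitted effect of over 50% in size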
TDP1 cell noCPT: qHTS for Inhibitors of human tyrosyl-DNA phosphodiesterase 1 (TDP1): qHTS in cells in absence of CPT. Potency, µM (highest dose often 46.2 µM), for the others: at the top dose activity change, negative = growth inhibition, usual class: inhibitors. 15% of 420,000 active. DT40 Tdp1-/- hTDP1 cells, no CPT, ATP luminescence, 48 h; note: nearly all actives have a fitted effect of over 55% in size
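No-CPT arm: Tdp1-/-;hTDP1 DT40 cells (400/well) plus compounds, incubated ≥48 hr at 37 °C. Readout CellTiter-Glo luminescence.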
DT40 TDP1 CPT: growth inhibition of DT40 Tdp1-/-;hTDP1 cells with camptothecin (screen for TDP1 inhibitors). Potency, µM (highest dose often 46.2 µM), inactives show top-dose activity change, negative = growth inhibition, hits mostly inhibitors. chicken DT40 Tdp1-/-;hTDP1 cells + 20 nM CPT, ATP luminescence, 48 h. 12% of 420,000 active. AID 686979; note: nearly all actives have a fitted effect of over 55% in size
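Chicken DT40 Tdp1-/- cells complemented with human TDP1, 400 cells/well, exposed to compounds plus 20 nM camptothecin for at least 48 h at 37 C; viability read as ATP content by CellTiter-Glo luminescence.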
TDP1 block: blocks human tyrosyl-DNA phosphodiesterase 1. Q9NUW8. recombinant TDP1, AlphaScreen DNA substrate cleavage. Potency, µM (top dose mostly 130 µM), inactives show at the top dose activity change, negative = inhibition, most hits filed as inhibitors. 0.28% of 350,000 active. AID 485290; note: nearly all actives have a fitted effect of over 40% in size
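E. coli-derived human Tdp1, 1 nM final. Cpd preinc 15 min RT; substrate 15 nM final, 5 min RT; AS bead mix 10 ug/ml final, 10 min RT. Signal loss = tyrosine-FITC cleavage. No-enzyme wells = max signal.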
Active calls of the source: *; ? = inconclusive; . = no result given; ! = repeats disagree; [ ] = remark or other dose. Calls come from the whole dose curve; as a rule, active = well fitted curve in the direction sought with a large enough effect; inconclusive = small, poorly fitted or top-dose-only effect, or another doubt; inactive = no such curve, though single readings can be large; an effect the other way counts as inactive or inconclusive. % is set by controls: 0 for no effect and ±100 for the full control effect; potency is the fitted concentration of half-maximal effect.

SMILES	RORgamma inh	Gal4-VP16 FLuc	TDP1 cell noCPT	DT40 TDP1 CPT	TDP1 block
CCCCC#CC1C=CC(Oc2ccc(OC)cc2)C(CO)O1 (stereo not given)	-14%[10 µM]	-3%[10 µM]	.	.	6%[21 µM]
CC(C)OC(=O)/C(=C/c1ccc2c(c1)c1ccccc1n2C)NC(=O)c1ccccc1	?	4%	10µM*	?	-2%
CC1CN(S(=O)(=O)c2cc(C(=O)NCCC3=CCCCC3)ccc2Cl)CC(C)O1 (stereo not given)	.	.	15µM*	18µM*	1%
CCc1ccc(/C=C2/SC(=S)N(CCC(=O)Nc3ccc(C(=O)O)cc3)C2=O)cc1	3.5µM*	-7%	.	.	?
COc1ccc(CN(C)C(=S)Nc2ccc(OC(F)F)cc2)cc1	?	?	?	-17%	3%
COc1cc(NC(=O)c2ccco2)c(OC)cc1NC(=O)CSc1ncc(-c2ccc(F)cc2)[nH]1	-1%	-14%	26µM*	?	-2%
CC(OC(=O)c1ccc2ccccc2c1)C(=O)N(C)Cc1ccccc1 (stereo not given)	.	.	21µM*	?	-6%
Cc1onc(-c2ccccc2Cl)c1C(=O)Nc1cccc(-c2cn3cccnc3n2)c1	17%	-13%	16µM*	?	5%
Cc1ccc2c(C(=O)CN3CCCCC3CCO)c(C)[nH]c2c1 (stereo not given)	-1%	-8%	?	?	3%
COc1ccc(N2CCN(C(=O)c3ccc4c(c3)[nH]c(=S)n3c5ccccc5nc43)CC2)cc1	-26%	1%	.	.	10%
Cc1ccc(S(=O)(=O)N2C(=O)CCC2C(=O)N2CCN(C)CC2)cc1 (stereo not given)	-13%	-5%	-8%	-15%	0%
O=C(Cn1c(=O)n2ncnc2c2c3c(sc21)CCCC3)c1ccccc1	38%	23%	?	23µM*	1%
Nc1cc(N)nc(SCC(=O)c2ccc3c(c2)NC(=O)CO3)n1	4%	-10%	-15%	-1%	2%
COc1ccc(-c2cc(=O)oc3cc(O)ccc23)cc1	26%	-7%	7.3µM*	?	.
CCC1CCCCN1CCCNC(=O)CSc1nc2nc(C)c(Cc3ccc(C)cc3)c(C)n2n1 (stereo not given)	-16%	-5%	?	23µM*	4%
Cc1c(Cc2ccccc2)sc(/N=C/c2c(O)ccc3ccccc23)c1C(N)=O	12%[10 µM]	-20%	?	23µM*	-2%
COc1ccccc1CNC(=O)c1cccc(N2CCCS2(=O)=O)c1	.	.	?	-21%	0%
CCOc1ccc(NS(=O)(=O)c2ccc(C(=O)N(C)CC(=O)Nc3ccc(OC)cc3)cc2)cc1	.	.	?	13µM*	-1%
CCCCCN(C(=O)CCC(=O)OCC(=O)N(CC)c1ccccc1)c1c(N)n(CCCC)c(=O)[nH]c1=O	.	.	-17%	1%	-9%
COc1ccccc1CCNC(=O)c1cc(-c2ccncc2)nc2ccc(Br)cc12	1%	-16%	21µM*	?	-1%
Cc1ccc(C(=O)NCC(c2cccs2)S(=O)(=O)c2ccccc2)cc1C (stereo not given)	.	.	4.1µM*	15µM*	-5%
CCN(CC)CCCNC(=O)c1ccc(C)c(NC(=O)C2=C(C)OCCS2)c1	8%	-1%	0%	10%	.
Cc1c(C(=O)Nc2cccc(C(F)(F)F)c2)oc2ccc(S(=O)(=O)N(C)C3CCCCC3)cc12	.	.	13µM*	12µM*	5%
NC(=S)N/N=C/c1cc([N+](=O)[O-])ccc1OCCOc1ccccc1	-32%	-12%	-30%	-16%	6%
CCN(CC)S(=O)(=O)c1ccc(C(=O)NNc2nc(-c3ccccc3)c3cc(Br)ccc3n2)cc1	20µM*	?	?	?	8%
SMILES	RORgamma inh	Gal4-VP16 FLuc	TDP1 cell noCPT	DT40 TDP1 CPT	TDP1 block
COc1ccc(C(=O)N2CCc3cc(OC)c(OC)cc3C2c2ccc(OC)c(OC)c2)cc1 (stereo not given)	18%	-3%	?	?	.
C/C(=N\NC(=O)c1cccc(F)c1)c1ccc(Br)s1	0.79µM*	1.3µM*	7.1µM*	5.6µM*	2%
Nc1ncnc2c1ncn2C1OC(CO)C(O)C1N (stereo not given)	2%	-6%	?	-24%	4%
COc1cc(-c2nc(-c3ccc4c(c3)-c3ccccc3S4(=O)=O)c(-c3ccccc3)[nH]2)cc(OC)c1OC	-28%	?	7.3µM*	18µM*	7%
Cn1cnnc1SCC(=O)NN1C(=O)NC(C)(c2ccccc2)C1=O (stereo not given)	-25%	-1%	1%	1%	0%
O=C(Nc1ccc(F)cc1F)c1cccc2c1C(=O)N(C1CCCCC1)C2	.	.	?	?	-7%
CCc1cc2ccc(C)cc2nc1SCC(=O)c1ccc(NC(C)=O)cc1	-8%	-8%	-22%	-22%	1%
Cc1cccc(NC(=O)C(C)OC(=O)CNC(=O)C2CCCCC2)c1 (stereo not given)	.	.	-6%	-12%	.
O=C1Nc2ccccc2/C1=N/N=C/c1cccc(O)c1	13%	-24%	?	-8%	11%
COc1ccccc1CNS(=O)(=O)c1ccc(S(=O)(=O)NC2CC2)cc1	16%	-8%	-19%	3%	11%
COc1ccc(NC2CCCN(Cc3cccc4cnccc34)C2)cc1OC (stereo not given)	16%	10%	21µM*	?	.
COc1ccc(Cn2ccc3nc(C)c(C(=O)N4CCN(c5cc(C)ccc5C)CC4)cc3c2=O)cc1	.	.	23µM*	21µM*	11%
Cc1ccc(-c2nn(-c3ccccc3)cc2/C=N/NS(=O)(=O)c2ccccc2)cc1	?	4%	?	29µM*	5%
COc1ccc(CNC(=O)CNC(=O)[C@@H]2Cc3ccccc3CN2)cc1	-3%	-2%	-1%	-11%	2%
COCC(=O)Nc1nnc(COc2ccc(Cl)cc2)s1	-43%	-11%	-10%	-9%	2%
CCNC(=O)C1CCCN(C(=O)C(c2ccccc2)c2ccccc2)CC1 (stereo not given)	.	.	-19%	7%	.
